Assay outcomes (PubChem)
TbPYK inhibitor: inhibitors of Trypanosoma brucei pyruvate kinase | Q57TT1 | TbPYK enzyme, Kinase-Glo Plus ATP luminescence, 45 min | Potency, µM (top dose mostly 76.8 µM), for inactives: at the highest dose activity, negative = inhibition, hits mostly inhibitors | actives 0.12% (n = 410,000) | AID 624173; note: potency is the fitted concentration of half-maximal effect; nearly all actives have a fitted effect of over 50% in size
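Glycolytic pyruvate kinase of T. brucei was incubated with substrate, test compound and 130 uM ADP for 45 minutes at room temperature. Luminescent Kinase-Glo Plus signal was measured after 10 minutes.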
LmPK inh: LmPK (Leishmania mexicana) enzyme inhibition | Q27686 | purified LmPK, Kinase-Glo ATP luminescence, 1 h | Potency, µM (doses to about 57.5 µM), for inactives: at the highest dose activity change, negative = inhibition, hits mostly inhibitors | actives 0.37% (n = 290,000) | AID 1721; note: potency is the fitted concentration of half-maximal effect
Target sequence (Q27686 whole entry, looked up): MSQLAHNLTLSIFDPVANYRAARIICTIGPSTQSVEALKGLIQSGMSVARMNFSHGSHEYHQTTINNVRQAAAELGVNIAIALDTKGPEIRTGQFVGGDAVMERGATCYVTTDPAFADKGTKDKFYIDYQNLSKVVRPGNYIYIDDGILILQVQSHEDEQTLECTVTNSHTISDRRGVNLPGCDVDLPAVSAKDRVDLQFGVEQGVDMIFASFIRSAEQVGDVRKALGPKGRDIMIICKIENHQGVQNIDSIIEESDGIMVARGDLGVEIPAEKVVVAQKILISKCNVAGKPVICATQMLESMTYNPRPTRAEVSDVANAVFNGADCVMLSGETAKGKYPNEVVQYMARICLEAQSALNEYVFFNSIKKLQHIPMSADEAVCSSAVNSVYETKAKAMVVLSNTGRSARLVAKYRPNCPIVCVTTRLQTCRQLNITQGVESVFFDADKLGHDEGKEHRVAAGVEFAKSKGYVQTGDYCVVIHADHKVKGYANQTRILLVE
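Pyruvate kinase activity monitored as ATP production (luciferase luminescence). Conditions: 0.1 nM enzyme, 0.5 mM PEP, 0.1 mM ADP, 1 h, RT; normalized against uninhibited and no-enzyme wells.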
Vaccinia mCherry: vaccinia inhibition (mCherry reporter) | Potency, µM (series often up to 36.5 µM), for the others: at the highest dose activity change, negative = inhibition, most hits filed as inhibitors | Vaccinia virus mCherry reporter infection, fluorescence | actives 0.63% (n = 310,000); calls by dose curve; tested in A549 cells; note: potency is the fitted concentration of half-maximal effect; nearly all actives have a fitted effect of over 35% in size
HCMV antiviral: blocks human cytomegalovirus replication. HFF cells, HCMV-luciferase reporter, 72 h; stronger effect = lower value. AID 1259415. actives 4.5% (n = 410,000). activity change, negative = inhibition, % at 57.5 µM; in the data active = activity change below about -60%; inconclusive = no clear call, values can overlap the other calls; inactive = above about -39%
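Two-dose cell screen: HFF monolayers treated with compounds and infected with luciferase-expressing HCMV at 1 PFU/cell, 72 h at 37C, then lysed for luciferase measurement.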
VACV Venus inh: inhibitors of vaccinia virus (Venus reporter); Potency, µM (top dose mostly 36.5 µM), without a hit: at the top dose activity change, negative = inhibition, usual class: inhibitors; Vaccinia virus Venus reporter expression, fluorescence; actives 0.46% (n = 330,000); AID 720580; calls by dose curve; tested in A549 cells; note: potency is the fitted concentration of half-maximal effect; nearly all actives have a fitted effect of over 30% in size
Numbers without * were called inactive; i = inactive; u = inconclusive; x = not tested or not shown; [ ] = another dose, or the depositor's remark. In the library only some 5% were active in any assay of this set; here they are far more common. Unless noted, calls come from the whole dose curve; as a rule, active = well fitted curve in the direction sought with a large enough effect; inconclusive = small, poorly fitted or top-dose-only effect, or another doubt; inactive = no such curve, though single readings can be large; an effect the other way counts as inactive or inconclusive. % is set by controls: 0 for no effect and ±100 for the full control effect.

SMILES	TbPYK inhibitor	LmPK inh	Vaccinia mCherry	HCMV antiviral	VACV Venus inh
COC(=O)c1c(-n2c(C)cc(C=O)c2C)sc2c1CCCC2	23%	9%	-12%	-76*	-29%
COc1ccc(Oc2nc(C)nc3c2oc2ccccc23)cc1	-16%	2%	u	-68*	u
COc1ccc(C2=NCC(=S)Nc3ccc(Cl)cc32)cc1Cl	2%	8%	-17%	-63*	-23%
CCC(=O)N1CCc2cc(CNC(=O)Nc3cc(OC)c(OC)c(OC)c3)ccc21	0%	x	-6%	1	9%
Cc1ccc(S(=O)(=O)CC2CSc3nc4ccccc4n32)cc1 (stereo unspecified)	2%	-5%	-24%	-72*	-22%
CCN(CC)S(=O)(=O)c1ccc(N/N=C(\C)c2ccc(OC)cc2O)nc1	-1%	12%	x	-62*	x
CCOc1ccc2nc3c(cc2c1)CN(CCOC)C(=NCCOC)S3	-5%	2%	-15%	-61*	-19%
CC(=Nc1ccccc1)C1=C(O)C(Cc2ccc(F)cc2)NC1=O (stereo unspecified)	7%	x	-29%	-10	-30%
COc1ccc(S(=O)(=O)NCCc2cn3cccc(C)c3n2)cc1OC	3%	4%	-17%	10	-1%
COn1c(-c2ccccc2)nc2c1CCc1c-2no[n+]1[O-]	-2%	14%	x	-80*	-24%
CCCCn1nnc(NC(=S)NC(=O)c2cccs2)n1	-4%	-9%	u	105	2.2µM*
ON=C1c2ccccc2-c2cc(Br)ccc21	1%	x	-29%	-64*	-27%
O=C(c1ccc(CS(=O)(=O)c2c(Cl)cccc2Cl)o1)N1CCN(c2ccccn2)CC1	-2%	14%	i	-66*	-11%
COc1ccc(Nc2nc(-c3ccc4c(c3)NC(=O)CO4)cs2)cc1	-4%	5%	u	u	-13%
O=C1C(c2cccc(Br)c2)N(CCc2ccccc2)C(=O)CN1C1CCCCC1 (stereo unspecified)	4%	x	-7%	42	-6%
CN(CC(=O)Nc1ccc(S(=O)(=O)N2CCCC2)cc1)Cc1c(F)cccc1Cl	2%	0%	-19%	-70*	-18%
Cc1ccc2nc3n(c(=O)c2c1)-c1cc2ccccc2cc1C(=O)NC3Cc1ccc(O)cc1 (stereo unspecified)	-1%	x	u	-92*	u
CCOC(=O)CCSc1cc(C)c2ccccc2n1	-1%	1%	x	-12	x
CC(=O)c1cn(CC(=O)Nc2ccc(C)cc2)c2ccccc12	4%	8%	-14%	-16	-16%
COc1ccc(Cn2c(=O)[nH]c3cc(C(=O)N4CCN(Cc5ccccc5)CC4)ccc3c2=O)cc1	6%	3%	x	-63*	x
CCOC(=O)c1ccc(-n2c(O)c(/C=N/NC(=O)C3COc4ccccc4O3)c3ccccc3c2=O)cc1 (stereo unspecified)	4%	0%	0%	0	-11%
C=CCn1c(O)c(N=NC(=S)Nc2ccccc2F)c2ccccc21	1%	-9%	x	-93*	x
CCOc1ccc(NC(=O)c2oc3ccccc3c2NC(=O)c2c(F)cccc2F)cc1	1%	x	-5%	-24	-4%
COc1cc(/C=N/N2CCOCC2)ccc1OCc1ccccc1	-16%	6%	-20%	-105*	-23%
Cc1ccc(NC(=O)c2oc3ccccc3c2NC(=O)C2CC2)cc1	5%	5%	i[7.34 µM]	u	-12%[7.34 µM]
SMILES	TbPYK inhibitor	LmPK inh	Vaccinia mCherry	HCMV antiviral	VACV Venus inh
Fc1ccc(-c2nc3cnccn3c2NC2CCCC2)cc1	0%	0%	x	-19	x
CCCS(=O)(=O)NCCc1csc2nc(-c3ccc(C)cc3)nn12	0%	x	-6%	69	-4%
Cc1ccc(NC(=S)NCCC(c2ccccc2)c2ccccc2)c(C)c1	2%	0%	-8%	-62*	-21%
Cc1cc(F)ccc1C(O)c1ncc(-c2cccc(OCc3ccccc3)c2)[nH]1 (stereo unspecified)	-1%	x	-4%	-18	-9%
COc1ccc(C(=O)N2CCC[C@@]3(CCN(C(=O)Nc4cccc(F)c4)C3)C2)cc1	-2%	x	x	x	x
C/C(=N\NC(=O)COc1ccccc1-c1ccccc1)c1ccccn1	-1%	3%	u	-98*	u
O=C(CSc1ccc(-c2ccncc2)nn1)c1ccc(Cl)cc1	1%	3%	-4%	-13	-10%
